We go through 59 compounds from PubChem BioAssay AID602144 (Vanderbilt Specialized Chemistry Center, 2011).

The test has as its target Phospholipase D1 (Homo sapiens) (UniProt Q13393). Put plainly: cellular phospholipase D1 activity inhibition – Calu-1 cells, single concentration (AID 602144).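 Further: tested at 200 nM.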 Particulars: cellular PLD1 activity, hits give low values.

Molecules are shown by their SMILES. Values joined by “and” are separate entries in the source; they are usually repeats but may differ in a detail not shown here. Equal entries are not always repeated. Values without a mark were called inactive. Active and inactive are the calls of the source. No stated cut-off is given here; in the data, active means remaining activity below about 50%; inactive means the rest.

Chain of Phospholipase D1 (Homo sapiens) (Q13393 whole entry, looked up): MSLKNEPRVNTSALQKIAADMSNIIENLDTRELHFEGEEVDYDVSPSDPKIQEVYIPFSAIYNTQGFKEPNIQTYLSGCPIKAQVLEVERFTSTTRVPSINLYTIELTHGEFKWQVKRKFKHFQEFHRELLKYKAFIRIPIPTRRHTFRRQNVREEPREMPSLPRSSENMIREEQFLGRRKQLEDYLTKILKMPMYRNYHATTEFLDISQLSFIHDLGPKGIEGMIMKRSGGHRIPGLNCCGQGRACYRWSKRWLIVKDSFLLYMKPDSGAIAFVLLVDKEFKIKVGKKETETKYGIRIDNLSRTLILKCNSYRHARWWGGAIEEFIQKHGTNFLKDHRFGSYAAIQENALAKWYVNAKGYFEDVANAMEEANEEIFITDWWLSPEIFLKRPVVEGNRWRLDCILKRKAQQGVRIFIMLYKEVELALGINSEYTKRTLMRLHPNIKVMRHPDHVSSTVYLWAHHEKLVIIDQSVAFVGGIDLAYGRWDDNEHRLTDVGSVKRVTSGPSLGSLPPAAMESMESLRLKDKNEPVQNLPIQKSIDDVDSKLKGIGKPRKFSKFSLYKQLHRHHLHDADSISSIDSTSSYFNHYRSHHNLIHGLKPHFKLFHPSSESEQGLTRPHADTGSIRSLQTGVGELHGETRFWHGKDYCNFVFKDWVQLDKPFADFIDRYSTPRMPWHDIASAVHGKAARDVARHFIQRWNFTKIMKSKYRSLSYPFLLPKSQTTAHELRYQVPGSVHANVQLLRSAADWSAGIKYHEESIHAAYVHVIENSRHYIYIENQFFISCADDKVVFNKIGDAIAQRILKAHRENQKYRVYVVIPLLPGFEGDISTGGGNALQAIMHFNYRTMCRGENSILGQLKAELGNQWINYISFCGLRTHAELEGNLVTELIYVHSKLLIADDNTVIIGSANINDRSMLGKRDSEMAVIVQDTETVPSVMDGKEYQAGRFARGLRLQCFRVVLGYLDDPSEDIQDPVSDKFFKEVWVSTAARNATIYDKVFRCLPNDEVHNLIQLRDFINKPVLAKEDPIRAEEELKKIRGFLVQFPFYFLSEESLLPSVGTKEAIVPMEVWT
Chain of Phospholipase D1 (Homo sapiens) (Q13393 whole entry, looked up): as above

Usually remaining activity stands for the signal under treatment as a percentage of the control signal. On to `O=C(NCCN1CCC2(CC1)C(=O)NCN2c1ccc(Br)cc1)c1ccc(F)cc1`, for which the remaining activity was 78.5%.
As for `Cc1ccc(C(=O)NCCN2CCC3(CC2)C(=O)NCN3c2ccccc2)c(O)c1`, the remaining activity is 89.1%.
With `O=C(NCCN1CCC2(CC1)C(=O)NCN2c1cccc(Cl)c1)c1cnc2ccccc2c1` the figure was 55.4%.
Consider `O=C(CCN1CCC2(CC1)C(=O)NCN2c1ccccc1)Nc1ccc(F)c(F)c1`, for which the remaining activity was 125%.
With `C[C@@H](CN1CCC2(CC1)C(=O)NCN2c1ccccc1)NC(=O)c1ccc(F)c(F)c1`, the remaining activity was 34.3% (active).
For `O=C(NCCN1CCC2(CC1)C(=O)NCN2c1ccc(F)cc1)c1cnc2ccccc2c1`, the remaining activity was 60.5%.
Regarding `O=C(NCCN1CCC2(CC1)C(=O)NCN2c1ccc(Br)cc1)c1cc2cc(F)ccc2[nH]1`, the remaining activity was 55.7%.
Next, `CN1CN(c2ccccc2)C2(CCN(CCNC(=O)c3ccc4ccccc4c3)CC2)C1=O`: 97.9%; `O=C(CN1CCC2(CC1)C(=O)NCN2c1ccccc1)c1ccccc1`: 102%; `O=C(NCCN1CCC2(CC1)C(=O)NCN2c1ccccc1)c1cc(Br)c(Br)o1`: 66.9%.
With `O=C(NCCN1CCC2(CC1)C(=O)NCN2c1ccccc1)c1ccc2c(c1)OCO2` the figure was 92.4%; with `O=C(NCCN1CCC2(CC1)C(=O)Oc1ccccc12)c1cnc2ccccc2c1`, 105%; with `O=C(NCCN1CCC2(CC1)C(=O)NCN2c1cccc(F)c1)c1cc(C(F)(F)F)ccc1C(F)(F)F`, 86.3%.
As to `O=C(Cc1cccs1)NCCN1CCC2(CC1)C(=O)NCN2c1cccc(F)c1`, the remaining activity is 89.8%.
Next, `O=C(NCCN1CCC2(CC1)C(=O)NCN2c1ccccc1)c1ccc(F)cc1O`: 107%; `CC(C)[C@@H](CN1CCC2(CC1)C(=O)NCN2c1ccccc1)NC(=O)c1cc2ccccc2[nH]1`: 1.51% (active); `CC(C)[C@@H](CN1CCC2(CC1)C(=O)NCN2c1ccccc1)NC(=O)c1cnc2ccccc2c1`: 18.3% (active).
Take `O=C(NCCN1CCC2(CC1)C(=O)NCN2c1ccc(Cl)cc1)c1ccc2ccccc2c1`: the remaining activity was 103%.
For `O=C(NCCN1CCC2(CC1)C(=O)NCN2c1cccc(F)c1)c1ccc2c(c1)C(=O)OC2=O`, the remaining activity was 102%.
With `O=C(NCCN1CCC2(CC1)C(=O)NCN2c1ccccc1)c1cc(-c2ccccc2)no1` the figure was 97.4%; with `O=C(c1ccc(F)c(F)c1)N1CCCC1CN1CCC(n2c(=O)[nH]c3ccccc32)CC1` (centres undefined), 85.3% and 91.1%; with `C[C@@H](CN1CCC2(CC1)C(=O)NCN2c1ccc(F)c(F)c1)NC(=O)c1cnc2ccccc2c1`, 5.04% (active).
Next, `C[C@@H](CN1CCC2(CC1)C(=O)NCN2c1ccccc1)NC(=O)c1ccc2ccccc2c1`: 4.56% (active); `O=C(NCCN1CCC2(CC1)C(=O)NCN2c1ccc(F)cc1)c1ccc2ccccc2c1`: 75.2%; `O=C(NCCN1CCC2(CC1)C(=O)NCN2c1ccccc1)c1cccnn1`: 105%.
In the case of `O=C(NCCN1CCC2(CC1)C(=O)NCN2c1ccc(Cl)cc1)c1ccc(F)cc1`, the remaining activity was 123%.
Next, `COc1cc(OC)cc(C(=O)NCCN2CCC3(CC2)C(=O)NCN3c2cccc(F)c2)c1`: 97%; `COc1cc(C(=O)NCCN2CCC3(CC2)C(=O)NCN3c2ccccc2)ccc1N`: 103%.
With `O=C(c1ccc2ccccc2c1)N1CC(N2CCC3(CC2)C(=O)NCN3c2ccccc2)C1`, the remaining activity was 82.4%.
With `O=C(CCN1CCC2(CC1)C(=O)NCN2c1ccccc1)Nc1cnc2ccccc2c1` the figure was 123%; with `CC(C)[C@@H](CN1CCC2(CC1)C(=O)NCN2c1ccccc1)NC(=O)c1cc2cc(F)ccc2[nH]1`, 6.9% (active); with `O=C(NCCN1CCC2(CC1)C(=O)NCN2c1cccc(F)c1)c1ccc(OC(F)(F)F)cc1`, 96.9%.
Next, `O=C(CCCl)NCCN1CCC2(CC1)C(=O)NCN2c1cccc(F)c1`: 75.7%; `O=C(NCCN1CCC2(CC1)C(=O)NCN2c1cccc(Cl)c1)c1ccc(F)cc1`: 79.6%; `O=C1c2ccccc2C(=O)N1CCCN1CCC2(CC1)C(=O)NCN2c1ccccc1`: 84.6%.
With `O=C(NCCN1CCC2(CC1)C(=O)NCN2c1ccc(Cl)cc1)c1cc2ccccc2[nH]1` the figure was 61.5%; with `C[C@@H](CN1CCC2(CC1)C(=O)NCN2c1ccccc1)NC(=O)[C@@H]1C[C@H]1c1ccccc1`, 70.5%; with `O=C(NCCN1CCC2(CC1)C(=O)NCN2c1cccc(F)c1)c1ccc(Cl)cc1Cl`, 110%.
As for `O=C(c1cccc(F)c1)N(CCN1CCC2(CC1)C(=O)NCN2c1cccc(F)c1)C(=O)c1cccc(F)c1`, the remaining activity is 93.5%.
Next, `O=C(NCCN1CCC2(CC1)C(=O)NCN2c1cccc(F)c1)c1cnc2ccccc2c1`: 79%.
With `Nc1cccc(Cl)c1C(=O)NCCN1CCC2(CC1)C(=O)NCN2c1ccccc1` the figure was 92.9%.
For the compound `O=C(NCCN1CCC2(CC1)C(=O)NCN2c1ccccc1)c1cc2ccccc2s1`, the remaining activity is 50.8%.
In the case of `O=C(NCCN1CCC2(CC1)C(=O)NCN2c1cccc(F)c1)C(c1ccccc1)c1ccccc1`, the remaining activity is 94.7%.
On to `O=C(NCCN1CCC2(CC1)C(=O)NCN2c1cccc(Cl)c1)c1ccc2ccccc2c1`, for which the remaining activity is 57.3%.
With `O=C(NCCN1CCC2(CC1)C(=O)NCN2c1cccc(Cl)c1)c1cc2cc(F)ccc2[nH]1` the figure was 58%; with `CC(C)[C@@H](CN1CCC2(CC1)C(=O)NCN2c1ccccc1)NC(=O)c1ccc(F)cc1`, 41.3% (active).
With `O=C(NCCN1CCC2(CC1)C(=O)N(Cc1ccccc1)c1ccccc12)c1ccc2ccccc2c1` the figure was 98.9%.
On to `O=C(NCCN1CCC2(CC1)C(=O)NCN2c1ccc(Cl)cc1)c1cnc2ccccc2c1`, for which the remaining activity is 94.2%.
With `O=C(c1cnc2ccccc2c1)N1CCC[C@@H]1CN1CCC2(CC1)C(=O)NCN2c1ccccc1` the figure was 107%; with `C[C@@H](CN1CCC2(CC1)C(=O)NCN2c1ccc(F)c(F)c1)NC(=O)c1ccc(Cl)cc1`, 6.51% (active); with `CC1(C)C(C(=O)NCCN2CCC3(CC2)C(=O)NCN3c2ccccc2)C1(C)C`, 104%.
Next, `O=C(NCCN1CCC2(CC1)C(=O)NCN2c1ccccc1)c1ccc(-c2ccccc2)o1`: 132%.
With `O=C(NCCCCCCN1CCC2(CC1)C(=O)NCN2c1ccccc1)c1ccc2ccccc2c1` the figure was 131%.
Regarding `O=C(c1cnc2ccccc2c1)N1CC(N2CCC3(CC2)C(=O)NCN3c2ccccc2)C1`, the remaining activity is 106%.
Take `O=C(NCCN1CCC2(CC1)C(=O)NCN2c1ccc(Br)cc1)c1ccc2ccccc2c1`: the remaining activity was 92.7%.
As to `O=C(NCCN1CCC2(CC1)C(=O)NCN2c1ccc(F)cc1)c1ccc2cc(F)ccc2c1`, the remaining activity was 94.6%.
With `O=C(NCCN1CCC2(CC1)C(=O)NCN2c1ccc(Cl)cc1)c1ccc(Cl)cc1` the figure was 103%; with `O=C(NCCN1CCC2(CC1)C(=O)NCN2c1ccc(F)c(F)c1)c1ccc(Cl)cc1`, 94.9%; with `O=C(NCCN1CCC2(CC1)C(=O)NCN2c1ccccc1)c1cc(=O)c2cc(Br)ccc2o1`, 110%.
